Results filed as inconclusive are left out. Active and inactive are the calls of the source. The call rests on the fitted dose curve; in most records, active means well fitted curve in the direction sought with a large enough effect in the signal ratio (not every such curve was filed as active); inconclusive means small, poorly fitted or top-dose-only effect, or effect the other way, or a change in a side signal; inactive means no such curve, though single readings can be large or run the other way; the % refers to the signal ratio.
Target: Tyrosine-protein phosphatase non-receptor type substrate 1 (Homo sapiens) + Leukocyte surface antigen CD47 (Homo sapiens) (UniProt P78324+Q08722)
Assay: CD47-SIRPalpha protein protein interaction - HTRF assay qHTS validation (AID 1347058); further: 0% is about no effect
Conditions: TR-FRET HTRF CD47-His / biotin-SIRPalpha binding, ratio 665/615; series mostly up to 38.3 µM; activity change, negative = inhibition: at the top concentration
Excerpt: SIRPalpha is a myeloid cell expressed immunomodulatory receptor that binds the tumor expressed immune checkpoint CD47. Therapeutic disruption of this interaction leads to immune-mediated tumor rejection. This assay was used to quantitate CD47-SIRPalpha binding biochemically and evaluate chemical libraries for novel CD47-SIRPalpha inhibitors. To recapitulate the biological interaction of CD47 and SIRPalpha, we designed expression constructs to produce their recombinant, soluble, extracellular interaction domains. CD47 was produced with an N-terminal 6His tag. SIRPalpha was produced with an N-terminal Avi-Tag for site-specific biotin incorporation. The CD47-SIRPalpha interaction was measured by TR-FRET using affinity tag linked reagents (anti-6His-Eu donor and streptavidin-XL665 acceptor). SIRPalpha without biotin incorporation was used as a positive control inhibitor.
SEQUENCE No. (e.g., 1, 2, 3, etc.); […] (e.g., Cells, Incubation, Reagent, etc.); VALUE and DESCRIPTION.
1a. Reagent. 3 uL CD47-His (12.5 nM) and Anti-His Eu Donor reagent (0.7 nM) added to respective wells in Assay buffer; white/solid bottom high base, med bind 1536-well plates (Greiner 789075)
1b. Reagent. 2 uL Assay buffer negative control for background fluorescence
2. Reagent. 23 nL library compounds (7-pt, 1:4 intraplate titration series) or DMSO control transferred by Pin Tool
3. Centrifuge. Centrifuge plate for 30 s at 1000 RPM
4. Incubation.#Incubate reagents at room temperature for 30 min, protected from light
5. Reagent. 2 uL SIRPalpha-biotin (100 nM) in Assay buffer
6. Incubation.#Incubate reagents at room temperature for 30 min, protected from light
7. Reagent. 1 uL SAV-XL665 (85 nM) acceptor reagent added to respective wells
8. Centrifuge. Centrifuge plate for 30 s at 1000 RPM
9. Incubation. Incubate reagents at room temperature for 30 min, protected from light
10. Detector. Measure Top TR-FRET on EnVision (Eu/APC filter set); calculate ratio Ch1/Ch2
1. Assay buffer composition.#Phosphate buffered saline (PBS; 10 mM Phosphate, 137 mM NaCl, and 2.7 mM KCl; pH 7.4), 0.05% IGEPAL CA-630
2. 23nL of […] library compounds (7 plates) or DMSO vehicle control transferred to 9 Greiner white/solid bottom high base, TC plates in 7 interplate 1:5 titrations (see Yasgar, A. et al. 2008) with Pintool. Two of the 9 plates are DMSO-only in compound field at beginning and end of compound library-treated plates.
10. Detector settings#Mirror = LANCE/DELFIA Dual Enh; Ex. Filter = UV2[TRF] 320; Em. Filter = APC 665; 2nd Em. Filter = Europium 615; Measurement h = 6.5; Ex. light (%) = 100; Delay = […]; Window t = 100 us; No. Seq. windows = 1; Time between flashes = 2000us; No. of flashes = 100; No. of flashes for 2nd detector = 100; Calculation: "Ratio Ch1/Ch2"

Tyrosine-protein phosphatase non-receptor type substrate 1 (Homo sapiens) + Leukocyte surface antigen CD47 (Homo sapiens), sequence (P78324 whole entry, looked up): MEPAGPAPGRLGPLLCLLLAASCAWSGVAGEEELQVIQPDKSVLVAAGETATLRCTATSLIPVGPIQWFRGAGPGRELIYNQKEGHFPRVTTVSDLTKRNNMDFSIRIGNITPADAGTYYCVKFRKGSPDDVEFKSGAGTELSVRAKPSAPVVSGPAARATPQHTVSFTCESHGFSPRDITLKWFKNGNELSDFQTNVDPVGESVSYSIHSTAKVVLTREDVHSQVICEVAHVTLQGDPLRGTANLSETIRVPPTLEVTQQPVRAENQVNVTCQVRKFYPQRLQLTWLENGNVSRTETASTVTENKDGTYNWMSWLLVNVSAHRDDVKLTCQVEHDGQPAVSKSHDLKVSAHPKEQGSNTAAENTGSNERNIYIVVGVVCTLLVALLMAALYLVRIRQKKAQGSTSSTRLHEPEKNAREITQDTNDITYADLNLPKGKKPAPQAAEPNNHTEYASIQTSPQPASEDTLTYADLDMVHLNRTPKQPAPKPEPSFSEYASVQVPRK
Tyrosine-protein phosphatase non-receptor type substrate 1 (Homo sapiens) + Leukocyte surface antigen CD47 (Homo sapiens), sequence (Q08722 whole entry, looked up): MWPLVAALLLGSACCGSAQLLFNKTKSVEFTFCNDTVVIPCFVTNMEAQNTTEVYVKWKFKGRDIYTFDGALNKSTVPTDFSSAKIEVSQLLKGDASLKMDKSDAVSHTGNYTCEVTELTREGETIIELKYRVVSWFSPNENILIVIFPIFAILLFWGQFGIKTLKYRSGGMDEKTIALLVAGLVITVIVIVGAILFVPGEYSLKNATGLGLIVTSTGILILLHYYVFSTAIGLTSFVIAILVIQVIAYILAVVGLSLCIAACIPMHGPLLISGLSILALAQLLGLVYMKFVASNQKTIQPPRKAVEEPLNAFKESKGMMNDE

SMILES	activity change, negative = inhibition	outcome
O=C1NCC2(CCN(CCc3ccccc3)CC2)O1	1.86% (inactive)	–
CN(C)CCC(c1ccccc1)c1ccccn1 (stereo not drawn)	-2.48% (inactive)	–
COc1ccc(Cc2nccc3cc(OC)c(OC)cc23)cc1OC	-2.32% (inactive)	–
COc1ccccc1N1CCN(CCCNc2cc(=O)n(C)c(=O)n2C)CC1	1.16% (inactive)	–
O=C(O)CCc1nc(-c2ccccc2)c(-c2ccccc2)o1	6.95% (inactive)	–
Clc1ccc(Cn2c(CN3CCCC3)nc3ccccc32)cc1	0.1% (inactive)	–
CC1=C(/C=C/C(C)=C/C=C/C(C)=C/C(=O)Nc2ccc(O)cc2)C(C)(C)CCC1	-0.617% (inactive)	–
CCN(CC)C(=O)c1ccc(O)c(OC)c1	-6.83% (inactive)	–
O=C(NCCN1CCOCC1)c1ccc(Cl)cc1	1.69% (inactive)	–
CCCNC(=O)NS(=O)(=O)c1ccc(Cl)cc1	-0.638% (inactive)	–
CC(=O)O[C@]1(C(C)=O)CC[C@H]2[C@@H]3C=C(Cl)C4=CC(=O)[C@@H]5C[C@@H]5[C@]4(C)[C@H]3CC[C@@]21C	-0.654% (inactive)	–
CCN(CC)CCOC(=O)c1ccc(N)cc1	-2.02% (inactive)	–
CCN(CC)CCNC(=O)c1ccc(N)cc1	0.908% (inactive)	–
CC(=O)c1ccc(S(=O)(=O)NC(=O)NC2CCCCC2)cc1	-6.49% (inactive)	–
CCn1cc(C(=O)O)c(=O)c2ccc(C)nc21	1.77% (inactive)	–
CCN1CCC[C@H]1CNC(=O)c1cc(S(N)(=O)=O)ccc1OC	0.604% (inactive)	–
O=C1NC(=O)C(c2ccccc2)(c2ccccc2)N1	0.448% (inactive)	–
C[N+](C)(C)CCCCCC[N+](C)(C)C	–	inactive
NC(N)=Nc1nc(CSCC/C(N)=N/S(N)(=O)=O)cs1	10.6% (inactive)	–
CC(C)(C)c1ccc(C(O)CCCN2CCC(C(O)(c3ccccc3)c3ccccc3)CC2)cc1 (stereo not drawn)	-4.57% (inactive)	–
CC(C)NCC(O)COc1cccc2[nH]ccc12 (stereo not drawn)	-1.3% (inactive)	–
NCCS	-0.343% (inactive)	–
CC(=O)N[C@@H](CS)C(=O)O	-3.81% (inactive)	–

Source: PubChem BioAssay (NCATS)
